The source holds several records for some structures; these can differ, active in one and inactive in another. The source made the active and inactive calls. Rule for the calls: active = hit-call score of the fitted dose curve at least 0.9, where 1 is the maximum; inactive = score below 0.9.
Read-out: not listed separately
Experiment: BSK_4H_SRB: Viability Assessment in the BioMAP Diversity Plus: 4H Assay (AID 2283027);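 note: cells exposed to compound for 24 h before staining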
Settings: primary human endothelial cells (HUVEC)
Procedure, shortened: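 HUVEC, 24 h post-dose; 10% TCA fix, 0.1% SRB stain, A560 nm. Total protein = overt cytotoxicity, parallel to biomarker read. Bidirectional fit vs DMSO baseline.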

Structure (SMILES)	outcome
C=CC/C=C/C/C=C/C/C=C/C	inactive
FC(F)(F)C(F)(F)C(F)(F)C(F)(F)C(F)(F)C(F)(F)C(F)(F)I	inactive
FC1CC(F)(F)C(F)(F)C1(F)F (configuration not stated)	inactive
O=C(O)C(F)(F)C(F)(F)OC(F)(F)F	inactive
C=CC(F)(F)C(F)(F)C(F)(F)C(F)(F)C(F)(F)C(F)(F)C(F)(F)C(F)(F)C=C	inactive
O=C(O)C(F)(F)C(F)(F)C(F)(F)C(F)(F)C(F)(F)C(F)(F)C(F)(F)C(F)(F)C(F)(F)C(F)(F)C(F)(F)C(F)(F)C(F)(F)F	inactive
CS(C)(=O)=O	inactive
CCN(CC)c1ccc2c(C)cc(=O)oc2c1	inactive
CCCCCCCOC(=O)c1ccccc1C(=O)OCCCCCCC	inactive
O=S(=O)(O)C(F)(F)C(F)(F)C(F)(F)C(F)(F)C(F)(F)C(F)(F)C(F)(F)F	inactive
OCC(F)(F)C(F)(F)C(F)(F)F	inactive
O=C(O)C(F)(OC(F)(F)C(F)(OC(F)(F)C(F)(OC(F)(F)C(F)(F)C(F)(F)F)C(F)(F)F)C(F)(F)F)C(F)(F)F (configuration not stated)	inactive

Read-out: not listed separately
Experiment: BSK_BE3C_SRB: Viability Assessment in the BioMAP Diversity Plus: BE3C Assay (AID 2283028);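 note: measured 24 h after chemical dosing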
Settings: primary human bronchial epithelial cells
Procedure, shortened: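 Overt cytotoxicity was assessed as total protein in confluent human primary bronchial epithelial cultures 24 h after chemical addition, using 0.1% sulforhodamine B staining read at 560 nm.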

Structure (SMILES)	outcome
C=CC/C=C/C/C=C/C/C=C/C	inactive
FC(F)(F)C(F)(F)C(F)(F)C(F)(F)C(F)(F)C(F)(F)C(F)(F)I	inactive
FC1CC(F)(F)C(F)(F)C1(F)F (configuration not stated)	inactive
O=C(O)C(F)(F)C(F)(F)OC(F)(F)F	inactive
C=CC(F)(F)C(F)(F)C(F)(F)C(F)(F)C(F)(F)C(F)(F)C(F)(F)C(F)(F)C=C	inactive
O=C(O)C(F)(F)C(F)(F)C(F)(F)C(F)(F)C(F)(F)C(F)(F)C(F)(F)C(F)(F)C(F)(F)C(F)(F)C(F)(F)C(F)(F)C(F)(F)F	inactive
CS(C)(=O)=O	inactive
CCN(CC)c1ccc2c(C)cc(=O)oc2c1	inactive
CCCCCCCOC(=O)c1ccccc1C(=O)OCCCCCCC	inactive
O=S(=O)(O)C(F)(F)C(F)(F)C(F)(F)C(F)(F)C(F)(F)C(F)(F)C(F)(F)F	inactive
OCC(F)(F)C(F)(F)C(F)(F)F	inactive
O=C(O)C(F)(OC(F)(F)C(F)(OC(F)(F)C(F)(OC(F)(F)C(F)(F)C(F)(F)F)C(F)(F)F)C(F)(F)F)C(F)(F)F (configuration not stated)	inactive

Read-out: Thrombomodulin, THBD (gene 7056)
Experiment: BSK_3C_Thrombomodulin: BioMAP Diversity Plus: 3C Assay for Thrombomodulin Biomarker Activity (AID 2283029)
Settings: primary human endothelial cells (HUVEC); actives raise or lower the signal
Procedure, shortened: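 In a multiplexed primary-cell system, human umbilical vein endothelium received chemical and was assayed 24 h later for thrombomodulin by ELISA. Parallel cultures were SRB-stained (0.1% SRB after 10% TCA fixation, read at 560 nm) to flag cytotoxicity.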

Structure (SMILES)	outcome
C=CC/C=C/C/C=C/C/C=C/C	inactive
FC(F)(F)C(F)(F)C(F)(F)C(F)(F)C(F)(F)C(F)(F)C(F)(F)I	inactive
FC1CC(F)(F)C(F)(F)C1(F)F (configuration not stated)	inactive
O=C(O)C(F)(F)C(F)(F)OC(F)(F)F	inactive
C=CC(F)(F)C(F)(F)C(F)(F)C(F)(F)C(F)(F)C(F)(F)C(F)(F)C(F)(F)C=C	inactive
O=C(O)C(F)(F)C(F)(F)C(F)(F)C(F)(F)C(F)(F)C(F)(F)C(F)(F)C(F)(F)C(F)(F)C(F)(F)C(F)(F)C(F)(F)C(F)(F)F	inactive
CS(C)(=O)=O	inactive
CCN(CC)c1ccc2c(C)cc(=O)oc2c1	inactive
CCCCCCCOC(=O)c1ccccc1C(=O)OCCCCCCC	inactive
O=S(=O)(O)C(F)(F)C(F)(F)C(F)(F)C(F)(F)C(F)(F)C(F)(F)C(F)(F)F	inactive
OCC(F)(F)C(F)(F)C(F)(F)F	inactive
O=C(O)C(F)(OC(F)(F)C(F)(OC(F)(F)C(F)(OC(F)(F)C(F)(F)C(F)(F)F)C(F)(F)F)C(F)(F)F)C(F)(F)F (configuration not stated)	inactive

Read-out: Urokinase-type plasminogen activator receptor (uPAR), PLAUR (gene 5329)
Experiment: BSK_4H_uPAR: BioMAP Diversity Plus: 4H Assay for Urokinase-type plasminogen activator receptor (uPAR) Biomarker Activity (AID 2283030)
Settings: primary human endothelial cells (HUVEC); actives raise or lower the signal
Procedure, shortened: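 Chemicals are dosed onto human vascular endothelial primary cells (umbilical vein). After 24 h, uPAR is read by ELISA. Gain or loss of signal is fitted relative to DMSO.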

Structure (SMILES)	outcome	AC50
C=CC/C=C/C/C=C/C/C=C/C	inactive	–
FC(F)(F)C(F)(F)C(F)(F)C(F)(F)C(F)(F)C(F)(F)C(F)(F)I	inactive	–
FC1CC(F)(F)C(F)(F)C1(F)F (configuration not stated)	inactive	–
O=C(O)C(F)(F)C(F)(F)OC(F)(F)F	inactive	–
C=CC(F)(F)C(F)(F)C(F)(F)C(F)(F)C(F)(F)C(F)(F)C(F)(F)C(F)(F)C=C	inactive	–
O=C(O)C(F)(F)C(F)(F)C(F)(F)C(F)(F)C(F)(F)C(F)(F)C(F)(F)C(F)(F)C(F)(F)C(F)(F)C(F)(F)C(F)(F)C(F)(F)F	inactive	–
CS(C)(=O)=O	inactive	–
CCN(CC)c1ccc2c(C)cc(=O)oc2c1	inactive	–
CCCCCCCOC(=O)c1ccccc1C(=O)OCCCCCCC	–	4.08 µM (active)
O=S(=O)(O)C(F)(F)C(F)(F)C(F)(F)C(F)(F)C(F)(F)C(F)(F)C(F)(F)F	inactive	–
OCC(F)(F)C(F)(F)C(F)(F)F	inactive	–
O=C(O)C(F)(OC(F)(F)C(F)(OC(F)(F)C(F)(OC(F)(F)C(F)(F)C(F)(F)F)C(F)(F)F)C(F)(F)F)C(F)(F)F (configuration not stated)	inactive	–

Read-out: Vascular endothelial growth factor receptor 2 (Homo sapiens) (UniProt P35968)
Experiment: BSK_4H_VEGFRII: BioMAP Diversity Plus: 4H Assay for Vascular endothelial growth factor receptor 2 (VEGFR2) Biomarker Activity (AID 2283031);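 for AC50: cell-surface VEGFR2 protein level quantified by ELISA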
Settings: primary human endothelial cells (HUVEC); actives raise or lower the signal
Procedure, shortened: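 VEGFRII levels on human vascular endothelial primary cells were determined by ELISA at 24 hours post-dosing, with gain- or loss-of-signal fitted against DMSO controls.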

Structure (SMILES)	outcome	AC50
C=CC/C=C/C/C=C/C/C=C/C	inactive	–
FC(F)(F)C(F)(F)C(F)(F)C(F)(F)C(F)(F)C(F)(F)C(F)(F)I	inactive	–
FC1CC(F)(F)C(F)(F)C1(F)F (configuration not stated)	inactive	–
O=C(O)C(F)(F)C(F)(F)OC(F)(F)F	inactive	2.45 µM (active)
C=CC(F)(F)C(F)(F)C(F)(F)C(F)(F)C(F)(F)C(F)(F)C(F)(F)C(F)(F)C=C	inactive	–
O=C(O)C(F)(F)C(F)(F)C(F)(F)C(F)(F)C(F)(F)C(F)(F)C(F)(F)C(F)(F)C(F)(F)C(F)(F)C(F)(F)C(F)(F)C(F)(F)F	inactive	0.932 µM (active)
CS(C)(=O)=O	inactive	–
CCN(CC)c1ccc2c(C)cc(=O)oc2c1	inactive	–
CCCCCCCOC(=O)c1ccccc1C(=O)OCCCCCCC	inactive	–
O=S(=O)(O)C(F)(F)C(F)(F)C(F)(F)C(F)(F)C(F)(F)C(F)(F)C(F)(F)F	inactive	–
OCC(F)(F)C(F)(F)C(F)(F)F	inactive	–
O=C(O)C(F)(OC(F)(F)C(F)(OC(F)(F)C(F)(OC(F)(F)C(F)(F)C(F)(F)F)C(F)(F)F)C(F)(F)F)C(F)(F)F (configuration not stated)	inactive	–

From PubChem BioAssay (EPA / NIEHS)
